Our source for the NF-kB reporter, IRF reporter and viability score values is the supplement of paper PMC10646978.

What all share (details): modulator concentration 10 µM
The test system of assay [1] is RAW-Dual (murine macrophage reporter line). Briefly: NF-kB reporter (SEAP) activity fold change vs agonist alone; higher = enhanced NF-kB activity. In short, it runs like this: (§1)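 In 384-well plates holding 50 000 RAW-Dual murine macrophage reporter cells per well, compound at 10 μM final was pre-incubated for 1 hour at 37 °C, after which a PRR agonist was added overnight. Supernatant SEAP read with QUANTI-Blue at 620 nm absorbance reported NF-κB, and Lucia luciferase read with QUANTI-Luc luminescence reported IRF. Fold change values come from dividing each reporter signal by the mean of agonist-only control wells on the same plate, averaged over replicate plates with propagated errors.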

Assay [2] shares this test system. Description: IRF reporter (Lucia luciferase) activity fold change vs agonist alone; higher = enhanced IRF activity. In short, it runs like this:
as §1

The test system is the same in assay [3]. Briefly: viability score (confluency relative to resting cells, overnight) (fraction); higher = more viable, active = viable (0.7 or more). The method in brief:
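RAW-Dual macrophages in 384-well plates were treated overnight with compound at 10 μM final. IncuCyte imaging recorded confluency, and IncuCyte software built two confluency masks across every imaged well. The viability score expresses confluency relative to resting cells and was judged against a cutoff, which a compound met only if both masks exceeded 70% of resting cells.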

Setting [4] is: agonist: CpG ODN 1826 0.5 ug/mL.

± gives the standard deviation.

With `CC(C)n1cnc(S(=O)(=O)N2CCC(S(=O)(=O)c3nccn3C)CC2)c1`, the NF-kB reporter in assay [1] (setting [4]) is 0.36 ± 0.028; in assay [1] (agonist: LPS 0.1 ug/mL), 0.842 ± 0.067; in assay [1] (agonist: MPLA […]) it was 0.663 ± 0.048. Also, the IRF reporter in assay [2] (agonist: 3'3'-cGAMP 10 ug/mL) was 0.935 ± 0.026; in assay [2] (agonist: LPS 0.1 ug/mL) it was 1.34 ± 0.14; in assay [2] (agonist: MPLA […]), 1.14 ± 0.084. For the same molecule, the viability score in assay [3] is 0.878 (active).

Regarding `Nc1nc(N)c2nc(-c3ccccc3)c(N)nc2n1`, the figures for the NF-kB reporter in assay [1] (setting [4]), in assay [1] (agonist: LPS 0.1 ug/mL) and in assay [1] (agonist: MPLA […]) were 0.861 ± 0.15, 1.03 ± 0.17 and 0.891 ± 0.056, respectively. For the same molecule, the values for the IRF reporter in assay [2] (agonist: 3'3'-cGAMP 10 ug/mL), in assay [2] (agonist: LPS 0.1 ug/mL) and in assay [2] (agonist: MPLA […]) were 0.56 ± 0.017, 1.17 ± 0.27 and 1.18 ± 0.18, respectively. The viability score in assay [3] was 0.92 (active).

As for `S=C(NCCN1CCCCC1)NCc1ccccc1`, the values for the NF-kB reporter in assay [1] (setting [4]), in assay [1] (agonist: LPS 0.1 ug/mL) and in assay [1] (agonist: MPLA […]) were 0.962 ± 0.14, 1 ± 0.055 and 0.99 ± 0.12, respectively. For the same molecule, the figures for the IRF reporter in assay [2] (agonist: 3'3'-cGAMP 10 ug/mL), in assay [2] (agonist: LPS 0.1 ug/mL) and in assay [2] (agonist: MPLA […]) were 1.01 ± 0.035, 1.33 ± 0.14 and 1.22 ± 0.12, respectively. Also, in assay [3], the viability score was 1.01 (active).

On to `Nc1ccc(OCc2ccccc2)cc1`, for which the NF-kB reporter in assay [1] (setting [4]) turned out to be 0.977 ± 0.16; in assay [1] (agonist: LPS 0.1 ug/mL), 1.01 ± 0.1; in assay [1] (agonist: MPLA […]) it was 0.995 ± 0.12. Besides, the figures for the IRF reporter in assay [2] (agonist: 3'3'-cGAMP 10 ug/mL), in assay [2] (agonist: LPS 0.1 ug/mL) and in assay [2] (agonist: MPLA […]) were 0.635 ± 0.024, 1.03 ± 0.1 and 1.16 ± 0.17, respectively. The viability score in assay [3] was 1.01 (active).

Turning to `Cc1cc(=O)n(CC(=O)N2CCC(c3ccccc3F)S(=O)(=O)CC2)cn1` (stereo unspecified), the NF-kB reporter is 1.01 ± 0.06 in assay [1] (setting [4]), 1.07 ± 0.084 in assay [1] (agonist: LPS 0.1 ug/mL) and 0.953 ± 0.09 in assay [1] (agonist: MPLA […]). The values for the IRF reporter in assay [2] (agonist: 3'3'-cGAMP 10 ug/mL), in assay [2] (agonist: LPS 0.1 ug/mL) and in assay [2] (agonist: MPLA […]) were 1 ± 0.063, 1.12 ± 0.081 and 1.04 ± 0.091, respectively. In addition, the viability score in assay [3] is 1 (active).

Consider `COC1(C)CCC2OC2(C)CCC2C1CC2(C)C` (stereo unspecified), for which the NF-kB reporter in assay [1] (setting [4]) is 1.31 ± 0.31; in assay [1] (agonist: LPS 0.1 ug/mL) it was 1.06 ± 0.053; in assay [1] (agonist: MPLA […]), 1.04 ± 0.12. Further, the IRF reporter was determined as 1.03 ± 0.041 in assay [2] (agonist: 3'3'-cGAMP 10 ug/mL), 1.28 ± 0.15 in assay [2] (agonist: LPS 0.1 ug/mL) and 1.17 ± 0.13 in assay [2] (agonist: MPLA […]). Further, the viability score in assay [3] is 0.87 (active).

With `O=C(Nc1ccc([N+](=O)[O-])cc1)Nc1ccc(Cl)cn1`, the NF-kB reporter in assay [1] (setting [4]) was determined as 0.838 ± 0.065; in assay [1] (agonist: LPS 0.1 ug/mL), 0.942 ± 0.074; in assay [1] (agonist: MPLA […]), 0.986 ± 0.14. Moreover, the figures for the IRF reporter in assay [2] (agonist: 3'3'-cGAMP 10 ug/mL), in assay [2] (agonist: LPS 0.1 ug/mL) and in assay [2] (agonist: MPLA […]) were 0.893 ± 0.041, 1.39 ± 0.1 and 1.61 ± 0.14, respectively. Further, the viability score in assay [3] was 1 (active).

Regarding `CC(=O)NC(Cc1c[nH]c2ccccc12)C(=O)O` (stereo unspecified), the NF-kB reporter turned out to be 1.09 ± 0.27 in assay [1] (setting [4]), 1.09 ± 0.083 in assay [1] (agonist: LPS 0.1 ug/mL) and 0.978 ± 0.063 in assay [1] (agonist: MPLA […]). For the same molecule, the IRF reporter in assay [2] (agonist: 3'3'-cGAMP 10 ug/mL) came out at 0.969 ± 0.042; in assay [2] (agonist: LPS 0.1 ug/mL) it was 1.33 ± 0.14; in assay [2] (agonist: MPLA […]), 1.3 ± 0.13. Also, the viability score in assay [3] was 0.995 (active).

As to `Cc1cccc(C(=O)ON=C(c2ccncc2)c2ccc([N+](=O)[O-])cc2)c1`, the NF-kB reporter in assay [1] (setting [4]) is 0.806 ± 0.07; in assay [1] (agonist: LPS 0.1 ug/mL), 0.838 ± 0.039; in assay [1] (agonist: MPLA […]), 1.06 ± 0.099. The IRF reporter amounted to 1.03 ± 0.068 in assay [2] (agonist: 3'3'-cGAMP 10 ug/mL), 1.43 ± 0.083 in assay [2] (agonist: LPS 0.1 ug/mL) and 1.61 ± 0.14 in assay [2] (agonist: MPLA […]). For the same molecule, the viability score in assay [3] is 1 (active).

On to `O=S(=O)(Nc1ccc(-c2nc3cccnc3s2)cc1)c1cccs1`, for which the NF-kB reporter was found to be 0.902 ± 0.23 in assay [1] (setting [4]), 0.748 ± 0.23 in assay [1] (agonist: LPS 0.1 ug/mL) and 0.566 ± 0.07 in assay [1] (agonist: MPLA […]). Moreover, the IRF reporter was 0.783 ± 0.027 in assay [2] (agonist: 3'3'-cGAMP 10 ug/mL), 0.973 ± 0.37 in assay [2] (agonist: LPS 0.1 ug/mL) and 0.892 ± 0.12 in assay [2] (agonist: MPLA […]). Besides, in assay [3], the viability score is 0.672 (inactive).

Consider `CN(C)C1C(O)=C(C(N)=O)C(=O)C2(O)C(O)=C3C(=O)c4c(O)cccc4C(C)(O)C3CC12.Cl` (stereo unspecified), for which the NF-kB reporter in assay [1] (setting [4]) stood at 1.11 ± 0.097; in assay [1] (agonist: LPS 0.1 ug/mL), 1 ± 0.053; in assay [1] (agonist: MPLA […]), 1.01 ± 0.021. Also, the figures for the IRF reporter in assay [2] (agonist: 3'3'-cGAMP 10 ug/mL), in assay [2] (agonist: LPS 0.1 ug/mL) and in assay [2] (agonist: MPLA […]) were 0.844 ± 0.056, 0.937 ± 0.1 and 0.921 ± 0.072, respectively. The viability score in assay [3] was 1 (active).

In the case of `Cc1cc(C(=O)Nc2ccccc2S(C)(=O)=O)no1`, the figures for the NF-kB reporter in assay [1] (setting [4]), in assay [1] (agonist: LPS 0.1 ug/mL) and in assay [1] (agonist: MPLA […]) were 1.17 ± 0.069, 1.04 ± 0.08 and 0.992 ± 0.055, respectively. For the same molecule, the IRF reporter in assay [2] (agonist: 3'3'-cGAMP 10 ug/mL) worked out at 0.995 ± 0.056; in assay [2] (agonist: LPS 0.1 ug/mL) it was 1.04 ± 0.05; in assay [2] (agonist: MPLA […]) it was 1.06 ± 0.15. Moreover, the viability score in assay [3] was 1 (active).

As to `COc1ccc(N2CCN(C(=O)Cc3csc(NC(=O)Nc4ccccc4OC)n3)CC2)cc1`, the NF-kB reporter in assay [1] (setting [4]) was 0.911 ± 0.069; in assay [1] (agonist: LPS 0.1 ug/mL), 1.03 ± 0.1; in assay [1] (agonist: MPLA […]), 0.884 ± 0.036. The IRF reporter was 0.784 ± 0.043 in assay [2] (agonist: 3'3'-cGAMP 10 ug/mL), 0.922 ± 0.073 in assay [2] (agonist: LPS 0.1 ug/mL) and 0.48 ± 0.042 in assay [2] (agonist: MPLA […]). For the same molecule, in assay [3], the viability score is 0.983 (active).
